Sampled rows, rich in hits. Any-hit rate of the full collection: about 22%.
CYP2C9 activ: CYP2C9 (human) activation. AID 1024. recombinant CYP2C9, luciferin-H conversion, luminescence; hits give high values; factor 1 = untreated enzyme, 0 = blocked. P11712. actives 1.4% (n = 96,000). activation factor at 5 µM;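 active means activation factor of 2 or more for CYP2C9 at a 5 µM dose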
Target sequence (P11712 whole entry, looked up): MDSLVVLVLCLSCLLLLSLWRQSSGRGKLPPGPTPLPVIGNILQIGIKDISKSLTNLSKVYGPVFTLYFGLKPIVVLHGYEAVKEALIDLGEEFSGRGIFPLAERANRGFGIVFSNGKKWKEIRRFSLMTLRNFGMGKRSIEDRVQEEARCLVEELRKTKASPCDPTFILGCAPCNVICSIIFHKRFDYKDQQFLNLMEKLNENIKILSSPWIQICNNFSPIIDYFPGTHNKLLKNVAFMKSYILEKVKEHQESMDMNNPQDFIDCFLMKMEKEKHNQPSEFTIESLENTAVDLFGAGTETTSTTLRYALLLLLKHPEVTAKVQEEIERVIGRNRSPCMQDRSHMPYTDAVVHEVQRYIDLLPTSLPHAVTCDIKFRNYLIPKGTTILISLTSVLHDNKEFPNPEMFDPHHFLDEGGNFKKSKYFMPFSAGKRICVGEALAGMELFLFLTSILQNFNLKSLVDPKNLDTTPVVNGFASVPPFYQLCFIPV
E-sel TNF inh: TNF alpha driven E-selectin expression inhibition. inhibition, % at 2 µM. HUVEC TNFa-induced E-selectin immunofluorescence, high content. actives 0.71% (n = 120,000);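 active means inhibition above the batch mean plus 3 SD, and confirmed as a hit on visual image review, cut at about 43% in these data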
F-actin modifier: modifiers of cytoskeleton assembly; inhibition, % at 2 µM; HUVEC TNFa F-actin phalloidin imaging, high content; actives 0.18% (n = 91,000);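 active means inhibition above the batch mean plus 3 SD and confirmed as a hit by visual image inspection, cut at about 30% in these data, passing the limit was not always enough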
CYP2C9 inhib: blocks human cytochrome P450 2C9. CYP2C9 Supersomes, luciferin-H conversion, luminescence. actives 20% (n = 96,000). inhibition, % at 5 µM. P11712;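 active means blocking of liver enzyme CYP2C9 beyond about 50% at 5 µM, limit read from the data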
CYP2C19 act: activators of human cytochrome P450 2C19 | activation factor at 5 µM | 96,000 tested, under 10 active | AID 1025 | recombinant CYP2C19, luciferin-H EGE luminescence; hits give high values; 0 = fully inhibited enzyme, 1 = untreated enzyme | P33261;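 active means activation factor of at least 2 at 5 µM in the primary screen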
CYP2C19 inhib: human CYP2C19 inhibition. P33261. CYP2C19 Supersomes, luciferin-H EGE luminescence, 30 min. inhibition, % at 5 µM. actives 21% (n = 96,000);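 active means CYP2C19 inhibition above a set limit at 5 µM in the primary screen, cut at about 50% in these data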
Numbers stand for hits; 0 = inactive; - = not tested or not shown.

SMILES	CYP2C9 activ	E-sel TNF inh	F-actin modifier	CYP2C9 inhib	CYP2C19 act	CYP2C19 inhib
O=C(CSc1nc2ccc([N+](=O)[O-])cc2[nH]1)c1ccc2ccccc2c1	0	0	0	54	0	0
C=CCn1c(SCc2c(C)noc2C)nnc1C1COc2ccccc2O1 (configuration not stated)	0	-	0	61	0	0
C=CCOC(=O)/C(=C\c1cccc2ccccc12)NC(=O)c1ccccc1	0	0	0	78.2	0	82.5
COC(=O)c1[nH]c2cc(OC)ccc2c1NC(=O)CN1CCC(C(N)=O)(N2CCCCC2)CC1	-	0	55	-	-	-
CSc1nc(Sc2ccc(Cl)cc2)c2ccccc2n1	0	0	0	0	0	0
COC(=O)c1ccccc1Nc1ccccc1	0	0	0	0	0	0
COC(=O)c1cc2ccsc2n1Cc1cc(=O)n2ccccc2n1	0	-	0	92	0	53
COc1ccccc1OCC(=O)Nc1ccc(S(=O)(=O)N2CCCCCC2)cc1	0	0	0	79.6	0	86.5
Cn1c(SCC(=O)Nc2ccccc2F)nnc1-c1ccc(S(=O)(=O)N2CCOCC2)cc1	0	0	0	0	0	0
Cc1ccc2c(c1)C(O)(CC(=O)c1ccc3c(c1)OCO3)C(=O)N2 (configuration not stated)	0	0	0	0	0	58
CN(C)c1ccc(-c2ccccc2)nn1	0	0	0	0	0	58
CCN(CCNC(=O)C1CCN(c2nnc(-n3cccc3)s2)CC1)c1ccccc1	0	0	-	87	0	83
CSc1nc2ccc(NC(=O)C3CC(=O)N(Cc4ccccc4)C3)cc2s1 (configuration not stated)	0	0	0	0	0	0
Cc1cccc(/C(N)=N/OC(=O)c2ccc(F)cc2)c1	-	0	-	-	-	-
CCCCCCc1cc2cc(-c3nnc(-c4ccccc4OC)o3)c(=O)oc2cc1O	0	0	0	97	0	0
Cc1nc(-n2nnc3cc(C)c(C)cc32)c2c3c(sc2n1)CCCC3	-	0	0	-	-	-
CCOc1cccc(NC(=O)C2CC(=O)NC(=Nc3ccccc3)S2)c1 (configuration not stated)	0	0	0	62	0	0
COc1ccc(CCn2c(SCC(=O)Nc3cc(C)on3)nc3ccccc3c2=O)cc1OC	0	-	0	51	0	64
FC(F)(F)c1nc(N2CCCC2)ncc1-c1nnnn1-c1ccccc1	0	0	0	52	0	82
O=C(Nc1ccc2nccnc2c1)c1cnccn1	0	0	0	0	0	51
CCOC(=O)c1cnc(SC)nc1Oc1cccc(NC(=O)c2ccc(Cl)cc2)c1	0	-	0	0	0	0
CCOc1ccc(S(=O)(=O)Nc2ccc(S(=O)(=O)N3CCCC3)cc2)cc1	0	0	0	94	0	85
COc1cc(Nc2ccccc2Cl)c([N+](=O)[O-])nc1[N+](=O)[O-]	0	0	0	0	0	81
C=CCNC(=O)c1onc(CSc2ccc(C(C)C)cc2)c1C(=O)O	0	0	0	87	0	0
Cc1onc(-c2c(Cl)cccc2Cl)c1C(=O)N1C=CC(C(F)(F)F)=NCC1	0	-	-	0	0	59
SMILES	CYP2C9 activ	E-sel TNF inh	F-actin modifier	CYP2C9 inhib	CYP2C19 act	CYP2C19 inhib
Cc1ccc(S(=O)(=O)N/N=C\c2cccnc2)cc1	0	0	0	0	0	0
COc1ccc(S(=O)(=O)N2CCC(C(=O)N3CCCCC3)CC2)cc1OC	0	-	0	0	0	0
Cc1nc(NS(=O)(=O)c2ccc(Br)cc2)c2c3c(sc2n1)CCC3	0	0	0	97.1	0	76.5
CC(Sc1nnc(-c2ccc(Cl)cc2Cl)n1Cc1ccccc1)C(=O)Nc1nccs1 (configuration not stated)	0	0	0	54	0	0
CCOC(=O)c1c(C)c(C(=O)N2CCCCCC2)c(C)n1C	0	-	0	0	0	0
Cc1cc(Nc2ccccc2F)n2nc(C)nc2n1	-	0	-	-	-	-
Cc1cc(C)c(NC(=O)c2ccccc2N(C)S(C)(=O)=O)c(C)c1	0	0	0	0	0	0
COc1ccc(N2C3=[N+](CCCC3)CC2(C)O)cc1 (configuration not stated)	0	-	-	0	0	0
COc1c(N2CCN(C(=S)NCc3ccccc3)C(C)C2)c(F)cc2c(=O)c(C(=O)O)cn(C3CC3)c12 (configuration not stated)	0	0	-	0	0	0
CCOC(=O)c1cn[nH]c1N	0	-	0	0	0	0
Cc1ccccc1OCC(=O)N(Cc1nc(-c2ccccc2)no1)C(C)C	0	0	0	0	0	57
O=C(Nc1ccccc1Cl)N1CCN(c2ccc3nnc(-c4ccccc4)n3n2)CC1	0	0	0	89	0	69
Cc1cc(-c2cc(N)n(-c3ccccc3)n2)c(C)n1C1CCCC1	0	-	0	0	0	0
CCOc1cccc(C(=O)Nc2cccc(-c3nc4ncccc4o3)c2C)c1	0	0	-	0	0	0
COCCNC(=O)CSc1nc2cc(OC)c(OC)cc2c(=O)n1Cc1ccco1	0	0	0	83	0	0
O=C(O)COc1cccc2ccccc12	0	0	-	0	0	0
CCOC(=O)CSc1nc2cc(C(=O)N3CCCC3)ccc2c(=O)n1Cc1ccccc1	0	0	0	0	0	0
Cc1ccc(Cl)cc1N1CCN(C(CC(C)C)c2nnnn2CC2CCCO2)CC1 (configuration not stated)	0	0	0	0	0	0
O=C(NC12CC3CC(CC(C3)C1)C2)N1CCC(n2nnc3ccccc32)CC1	0	0	-	0	0	78.3
CC(C)(C)c1cc(S(=O)(=O)CCc2ccccn2)cc(C(C)(C)C)c1F	0	0	0	0	0	0
COCCn1nnnc1C(c1ccccn1)N1CCN(c2cc(Cl)ccc2C)CC1 (configuration not stated)	0	0	0	0	0	0
Cc1ccc(C2CC(c3ccccc3OC(F)F)Nc3ncnn32)cc1 (configuration not stated)	0	0	0	0	0	0
Cc1ccc(SCc2noc(C(=O)NC(C)C)c2C(=O)O)cc1C	0	0	0	80	0	0
O=C(Nc1ccc2ccccc2c1)c1cnccn1	0	0	0	0	0	56
CCc1ccc(-c2nn(-c3cc(Cl)ccc3[N+](=O)[O-])c(=O)c3ccccc23)cc1	0	-	0	0	0	0
COc1ccc(N2CCN(S(=O)(=O)c3cccs3)CC2)cc1	0	0	0	0	0	77
COc1cc(/C=C(\C#N)C(=O)Nc2ccc(SC(F)F)cc2)cc(OC)c1OC	0	-	0	0	0	0
c1ccc2nc(-c3ccc(N4CCOCC4)cc3)ccc2c1	0	-	-	0	0	0

Assay outcomes: PubChem BioAssay, several laboratories
